Drawing on PubChem BioAssay (NCI), this text covers growth for 23 molecules.

The panel holds about 83,000 compounds, 20% with a hit somewhere; the sample as a whole holds those more often.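 Growth was measured after 48 h exposure to one concentration of compound in 96-well plates. Values under 10 count as active.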 A number with no mark means an inactive call. The source made the active and inactive calls.

The test system of the test is SN12C renal. Nature of the test: NCI-60 one-dose screen, 48 h (100 = growth as untreated, 0 = no growth, -100 = all killed). The following applies: 10 µM unless noted.
On to `Cc1ccc(C)c2c1SC1=NNC(Oc3ccc(Cl)cc3)=C(C#N)C(=N)N12`, for which the growth is 117%.

Take `CCOC(=O)C(Cc1ccccc1)n1c(O)c(/C=N/c2ncc(Cc3ccc(Cl)cc3Cl)s2)sc1=S` (stereo not drawn): the growth is 6.54% (active).

As for `COc1ccc(-c2cnc(-c3ccncc3-c3cccc(OC)c3)o2)cc1`, the growth was 15%.

Regarding `Cc1ccc(OC2=C(C#N)C(=N)N3C(=NN2)Sc2c(C)ccc(C)c23)cc1`, the growth was 106%.

Turning to `O=C(Nc1ccncc1)C(=O)c1cn(S(=O)(=O)c2cccc(Cl)c2F)c2ccccc12`, the growth was 82.9%.

As for `CN1C(=O)NC(Cc2c[nH]c3c(Cl)cccc23)C1=O` (stereo not drawn), the growth was 101%.

Turning to `COc1ccc(C(=O)OC2C(OC3C(O)COC(O[C@H]4C[C@H]5[C@@H]6CC=C7C[C@@H](O)CC[C@]7(C)[C@H]6CC[C@]5(C)[C@H]4[C@H](C)C(=O)CCC(C)C)C3OC(C)=O)OCC(O)C2O)cc1` (stereo partly drawn), the growth is 44.3%.

With `C[C@@H]1N=C(c2ccc3ccccc3c2)Nc2nc3ccccn3c2C1=O`, the growth was 60.1%.

For `O=[N+]([O-])c1ccc(N=Nc2c(NNc3ccc([N+](=O)[O-])cn3)cc(S(=O)(=O)O)c3ccccc23)nc1`, the growth is 81.5%.

As to `CS(=O)(=O)c1ccc(C(=O)N/N=C/c2ccccc2Cl)cc1`, the growth is 98.3%.

Regarding `CC1=C(O)C(=O)CC1`, the growth was 97%.

Regarding `O=C(N/N=C/c1ccc([N+](=O)[O-])cc1)c1ccccc1Nc1ccnc(C(F)(F)F)c1`, the growth was 83.9%.

`Cc1ccc(C(CN(C)C)C(=O)c2ccccc2)cc1` (stereo not drawn): the growth was 36.4%.

For `CN1CCC2(CC1)N=C(SCC(=O)Nc1cnc3ccccc3c1)C(c1ccc(Br)cc1)=N2`, the growth was 31.1%.

For `Nc1c(C(=O)C[C@@H](N)CO)ccc2c1C(=O)CCO2`, the growth was 32.7%.

For `Cc1ccncc1NC=O`, the growth is 110%.

For the molecule `Cc1c2c(cc3c1[nH]c1ccccc13)C=NCC2`, the growth was 90.8%.

For the molecule `O=S1(=O)NCCCN1CCNc1nccc(-c2c(-c3cccc(O)c3)nc3sccn23)n1`, the growth is 43.4%.

With `CCc1c(C)c2ccc(O)c(-c3cc(-c4ccccc4)c(C#N)c(=O)[nH]3)c2oc1=O`, the growth was 105%.

As for `COc1ccc2nc3cc(Cl)ccc3c(NC(=O)CSc3ccc(Cl)cc3)c2c1`, the growth is -75.3% (active).

As for `C=CC(=O)N1CN(C(=O)C=C)CN(C(=O)C=C)C1`, the growth is 95.2%.

In the case of `CCCC(CCC)(C(N)=O)C(=O)O`, the growth is 102%.

Turning to `C=CCCCCOc1cccc(/C=C2\N=C3SCCCN3C2=O)c1`, the growth was 89.8%.
